# Reference: paper PMC7862700, “An all-to-all approach to the identification of sequence-specific readers for epigenetic DNA modifications on cytosine”
# Tests used:
# Experiment in all cases: DAPPL (digital affinity profiling via proximity ligation, sequencing); 10 mM Tris-HCl pH 7.5, 50 mM NaCl, 1 mM DTT, 4% glycerol, room temperature, 30 min; GST-TFs on glutathione beads, 16-mer random dsDNA library, 0.1% formaldehyde crosslink after washing; high values mean tight binding
# Conditions in all cases: protein: recombinant; tags: N-terminal GST; dsDNA, one strand shown
# FLI1 = target: T1, FLI1 (Homo sapiens, UniProt Q01543 1-452)
# T1 sequence: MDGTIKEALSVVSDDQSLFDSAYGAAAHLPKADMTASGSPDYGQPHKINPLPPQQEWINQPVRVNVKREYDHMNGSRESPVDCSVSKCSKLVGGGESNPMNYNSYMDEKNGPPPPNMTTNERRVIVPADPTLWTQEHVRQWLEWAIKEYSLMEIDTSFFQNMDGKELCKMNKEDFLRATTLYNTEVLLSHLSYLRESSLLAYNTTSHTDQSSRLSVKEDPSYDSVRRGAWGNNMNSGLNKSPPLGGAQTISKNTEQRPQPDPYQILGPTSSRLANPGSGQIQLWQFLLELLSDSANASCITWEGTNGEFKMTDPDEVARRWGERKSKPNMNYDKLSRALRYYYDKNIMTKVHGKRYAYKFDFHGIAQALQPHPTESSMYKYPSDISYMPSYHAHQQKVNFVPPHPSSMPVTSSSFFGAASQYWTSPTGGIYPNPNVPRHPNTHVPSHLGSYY
# In short: (§1)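 After expression in yeast as GST fusions, human transcription factors were bound to glutathione beads, DNA-barcoded and mixed with a tag-only sample. The pools were incubated with 200 nmole of a 16-mer random double-stranded DNA library in Tris/NaCl/DTT/glycerol buffer (30 min, room temperature), washed and crosslinked with 0.1% formaldehyde. Proximity ligation with BsaI/T4 ligase ran for 1 h at 37 °C, before PCR amplification and sequencing on an Illumina NextSeq500. Binding signal is a hexamer's read frequency for a factor divided by its frequency for the tag-only sample.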
# GABPA = target: T2, GABPA (Homo sapiens, UniProt Q06546 1-454)
# T2 sequence: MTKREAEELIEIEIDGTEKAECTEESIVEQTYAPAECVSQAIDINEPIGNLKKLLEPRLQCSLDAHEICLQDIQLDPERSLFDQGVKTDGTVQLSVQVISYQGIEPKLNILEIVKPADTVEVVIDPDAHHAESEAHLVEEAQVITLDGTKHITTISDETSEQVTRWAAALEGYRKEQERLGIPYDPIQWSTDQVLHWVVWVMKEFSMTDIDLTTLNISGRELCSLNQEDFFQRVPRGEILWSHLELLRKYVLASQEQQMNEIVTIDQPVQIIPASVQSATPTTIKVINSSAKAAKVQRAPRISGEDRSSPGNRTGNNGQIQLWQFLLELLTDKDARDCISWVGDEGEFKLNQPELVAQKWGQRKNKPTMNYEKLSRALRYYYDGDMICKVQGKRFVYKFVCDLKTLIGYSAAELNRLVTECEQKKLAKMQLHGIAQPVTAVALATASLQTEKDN
# In short: as §1
# ERG = target: T3, ERG (Homo sapiens, UniProt P11308 1-479)
# T3 sequence: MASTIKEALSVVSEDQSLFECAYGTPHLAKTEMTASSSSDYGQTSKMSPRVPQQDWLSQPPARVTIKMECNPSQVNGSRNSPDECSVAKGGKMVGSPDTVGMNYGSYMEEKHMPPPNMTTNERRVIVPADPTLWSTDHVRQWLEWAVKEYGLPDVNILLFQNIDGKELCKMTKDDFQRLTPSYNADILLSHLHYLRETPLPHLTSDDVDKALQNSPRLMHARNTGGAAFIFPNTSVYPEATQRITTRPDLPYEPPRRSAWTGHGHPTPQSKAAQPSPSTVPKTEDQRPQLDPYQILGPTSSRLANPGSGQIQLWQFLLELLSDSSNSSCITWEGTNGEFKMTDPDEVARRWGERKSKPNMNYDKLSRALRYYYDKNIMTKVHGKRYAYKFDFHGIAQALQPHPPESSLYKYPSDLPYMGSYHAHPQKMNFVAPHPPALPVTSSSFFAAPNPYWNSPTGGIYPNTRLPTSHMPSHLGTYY
# In short: as §1
# ELF1 = ELF1 (Homo sapiens, UniProt P32519 1-619)
# In short: as §1
# EHF = target: T4, EHF (Homo sapiens, UniProt Q9NZC4 1-300)
# T4 sequence: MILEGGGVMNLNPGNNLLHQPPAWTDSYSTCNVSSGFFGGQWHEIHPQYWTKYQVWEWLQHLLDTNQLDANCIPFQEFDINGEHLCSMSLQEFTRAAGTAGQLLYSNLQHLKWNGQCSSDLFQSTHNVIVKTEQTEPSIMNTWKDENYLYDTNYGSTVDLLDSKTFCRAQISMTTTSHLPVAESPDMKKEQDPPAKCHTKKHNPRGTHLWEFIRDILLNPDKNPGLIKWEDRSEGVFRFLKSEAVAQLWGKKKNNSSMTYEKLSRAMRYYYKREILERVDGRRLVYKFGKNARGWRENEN
# In short: as §1
# SPI1 = SPI1 (Homo sapiens, UniProt P17947 1-270)
# In short: as §1
# SPIB = SPIB (Homo sapiens, UniProt Q01892 1-262)
# In short: as §1
# ELK3 = target: T5, ELK3 (Homo sapiens, UniProt P41970 1-407)
# T5 sequence: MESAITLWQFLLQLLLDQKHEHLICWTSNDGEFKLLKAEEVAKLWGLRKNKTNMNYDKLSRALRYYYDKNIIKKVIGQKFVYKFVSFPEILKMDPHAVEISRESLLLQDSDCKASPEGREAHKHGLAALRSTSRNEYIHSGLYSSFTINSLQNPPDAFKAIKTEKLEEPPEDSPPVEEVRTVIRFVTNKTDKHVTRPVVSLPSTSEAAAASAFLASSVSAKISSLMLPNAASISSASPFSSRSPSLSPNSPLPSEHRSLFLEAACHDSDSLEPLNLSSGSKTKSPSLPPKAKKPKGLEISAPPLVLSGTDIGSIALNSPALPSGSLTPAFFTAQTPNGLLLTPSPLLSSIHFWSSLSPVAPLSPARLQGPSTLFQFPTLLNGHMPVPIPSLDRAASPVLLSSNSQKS
# In short: as §1
# FEV = target: T6, FEV (Homo sapiens, UniProt Q99581 1-238)
# T6 sequence: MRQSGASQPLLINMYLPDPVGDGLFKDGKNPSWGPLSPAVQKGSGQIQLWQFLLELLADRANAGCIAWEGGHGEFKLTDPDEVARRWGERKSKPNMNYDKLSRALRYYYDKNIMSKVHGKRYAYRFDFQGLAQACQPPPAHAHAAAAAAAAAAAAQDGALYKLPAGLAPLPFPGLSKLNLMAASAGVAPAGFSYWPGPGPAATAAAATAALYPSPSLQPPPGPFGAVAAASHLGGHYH
# In short: as §1
# ETV5 = ETV5 (Homo sapiens, UniProt P41161 1-510)
# In short: as §1
# SPIC = target: T7, SPIC (Homo sapiens, UniProt Q8N5J4 1-248)
# T7 sequence: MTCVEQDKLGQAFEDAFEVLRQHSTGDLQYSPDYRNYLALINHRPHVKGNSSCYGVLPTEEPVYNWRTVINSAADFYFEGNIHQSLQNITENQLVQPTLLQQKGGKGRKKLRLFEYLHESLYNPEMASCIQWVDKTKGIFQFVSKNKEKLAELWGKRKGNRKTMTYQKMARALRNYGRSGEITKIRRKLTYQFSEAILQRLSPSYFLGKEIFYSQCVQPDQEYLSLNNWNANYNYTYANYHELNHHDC
# In short: as §1
# ELF4 = ELF4 (Homo sapiens, UniProt Q99607 1-663)
# In short: as §1
# ETV1 = ETV1 (Homo sapiens, UniProt P50549 1-477)
# In short: as §1
# ERF = target: T8, ERF (Homo sapiens, UniProt P50548 1-548)
# T8 sequence: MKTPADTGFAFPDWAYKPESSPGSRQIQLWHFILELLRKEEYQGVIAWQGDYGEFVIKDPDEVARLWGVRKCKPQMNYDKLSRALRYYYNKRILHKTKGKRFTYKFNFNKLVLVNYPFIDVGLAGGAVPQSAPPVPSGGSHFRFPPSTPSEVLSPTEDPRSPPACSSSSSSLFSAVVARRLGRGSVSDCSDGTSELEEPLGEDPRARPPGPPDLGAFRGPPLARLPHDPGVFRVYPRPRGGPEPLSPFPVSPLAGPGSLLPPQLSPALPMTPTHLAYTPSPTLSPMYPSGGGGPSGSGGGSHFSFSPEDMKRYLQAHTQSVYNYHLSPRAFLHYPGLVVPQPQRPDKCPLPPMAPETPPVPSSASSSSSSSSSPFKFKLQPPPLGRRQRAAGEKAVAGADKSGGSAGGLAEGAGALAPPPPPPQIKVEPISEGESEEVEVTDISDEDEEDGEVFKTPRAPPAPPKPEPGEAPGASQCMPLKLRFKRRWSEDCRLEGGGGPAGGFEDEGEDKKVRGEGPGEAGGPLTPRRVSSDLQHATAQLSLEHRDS
# In short: as §1
# ETV3L = target: T9, ETV3L (Homo sapiens, UniProt Q6ZN32 1-361)
# T9 sequence: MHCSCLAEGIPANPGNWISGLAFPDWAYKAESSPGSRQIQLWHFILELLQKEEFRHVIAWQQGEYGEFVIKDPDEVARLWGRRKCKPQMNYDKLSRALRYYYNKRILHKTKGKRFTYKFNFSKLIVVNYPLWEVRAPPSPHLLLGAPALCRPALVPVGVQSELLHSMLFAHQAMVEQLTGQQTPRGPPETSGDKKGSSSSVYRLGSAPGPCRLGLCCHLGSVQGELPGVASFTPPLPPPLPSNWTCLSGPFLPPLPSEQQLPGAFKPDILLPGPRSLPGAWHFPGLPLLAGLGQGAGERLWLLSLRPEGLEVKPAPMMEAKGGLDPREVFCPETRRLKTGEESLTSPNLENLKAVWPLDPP
# In short: as §1
# ETS2 = target: T10, ETS2 (Homo sapiens, UniProt P15036 1-469)
# T10 sequence: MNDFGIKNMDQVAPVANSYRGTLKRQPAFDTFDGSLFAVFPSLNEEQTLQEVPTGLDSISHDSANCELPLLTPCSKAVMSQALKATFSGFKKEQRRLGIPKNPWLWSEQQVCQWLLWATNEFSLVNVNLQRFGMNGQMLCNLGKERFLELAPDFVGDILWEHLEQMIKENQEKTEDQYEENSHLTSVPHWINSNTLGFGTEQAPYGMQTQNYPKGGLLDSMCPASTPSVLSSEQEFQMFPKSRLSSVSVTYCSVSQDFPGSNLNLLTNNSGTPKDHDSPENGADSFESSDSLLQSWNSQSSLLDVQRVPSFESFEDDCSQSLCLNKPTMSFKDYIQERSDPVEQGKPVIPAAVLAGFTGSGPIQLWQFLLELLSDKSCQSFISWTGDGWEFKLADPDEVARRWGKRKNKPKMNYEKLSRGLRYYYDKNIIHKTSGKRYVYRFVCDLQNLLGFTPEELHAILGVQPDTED
# In short: as §1
# SPDEF = target: T11, SPDEF (Homo sapiens, UniProt O95238 1-335)
# T11 sequence: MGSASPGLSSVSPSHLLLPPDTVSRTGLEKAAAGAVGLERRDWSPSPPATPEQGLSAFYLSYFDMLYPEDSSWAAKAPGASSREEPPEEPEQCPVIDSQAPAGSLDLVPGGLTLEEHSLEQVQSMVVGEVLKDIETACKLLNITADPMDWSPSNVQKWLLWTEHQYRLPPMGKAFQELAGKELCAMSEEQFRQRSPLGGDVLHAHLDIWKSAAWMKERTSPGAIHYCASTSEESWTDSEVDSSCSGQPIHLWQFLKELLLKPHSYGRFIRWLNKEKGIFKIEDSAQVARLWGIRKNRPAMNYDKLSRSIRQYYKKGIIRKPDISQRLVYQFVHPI
# In short: as §1
# ETV3 = target: T12, ETV3 (Homo sapiens, UniProt P41162-2 1-143)
# T12 sequence: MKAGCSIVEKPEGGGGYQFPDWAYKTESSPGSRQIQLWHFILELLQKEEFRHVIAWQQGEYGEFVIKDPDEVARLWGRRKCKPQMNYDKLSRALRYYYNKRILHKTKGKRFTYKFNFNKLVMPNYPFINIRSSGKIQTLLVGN
# In short: as §1
# ETV6 = ETV6 (Homo sapiens, UniProt P41212 1-452)
# In short: as §1
# Sequence of ELF4 (Q99607 whole entry): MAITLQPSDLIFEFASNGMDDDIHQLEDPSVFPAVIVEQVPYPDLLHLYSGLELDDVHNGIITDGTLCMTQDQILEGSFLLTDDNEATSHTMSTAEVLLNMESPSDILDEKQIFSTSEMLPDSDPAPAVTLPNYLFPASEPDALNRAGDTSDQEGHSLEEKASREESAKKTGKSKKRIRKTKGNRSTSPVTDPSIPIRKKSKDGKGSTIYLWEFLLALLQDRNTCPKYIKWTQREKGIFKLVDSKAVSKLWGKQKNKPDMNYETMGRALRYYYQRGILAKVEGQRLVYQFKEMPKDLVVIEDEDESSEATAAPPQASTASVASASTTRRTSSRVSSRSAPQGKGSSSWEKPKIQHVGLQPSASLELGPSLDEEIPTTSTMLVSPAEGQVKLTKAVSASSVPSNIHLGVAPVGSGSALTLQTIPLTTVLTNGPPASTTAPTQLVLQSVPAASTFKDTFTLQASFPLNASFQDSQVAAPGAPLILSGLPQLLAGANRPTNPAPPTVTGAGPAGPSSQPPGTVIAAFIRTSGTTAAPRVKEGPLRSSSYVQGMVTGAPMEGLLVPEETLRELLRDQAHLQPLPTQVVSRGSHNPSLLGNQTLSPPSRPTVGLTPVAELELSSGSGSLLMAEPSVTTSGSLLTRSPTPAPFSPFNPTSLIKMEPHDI
# Sequence of ETV1 (P50549 whole entry): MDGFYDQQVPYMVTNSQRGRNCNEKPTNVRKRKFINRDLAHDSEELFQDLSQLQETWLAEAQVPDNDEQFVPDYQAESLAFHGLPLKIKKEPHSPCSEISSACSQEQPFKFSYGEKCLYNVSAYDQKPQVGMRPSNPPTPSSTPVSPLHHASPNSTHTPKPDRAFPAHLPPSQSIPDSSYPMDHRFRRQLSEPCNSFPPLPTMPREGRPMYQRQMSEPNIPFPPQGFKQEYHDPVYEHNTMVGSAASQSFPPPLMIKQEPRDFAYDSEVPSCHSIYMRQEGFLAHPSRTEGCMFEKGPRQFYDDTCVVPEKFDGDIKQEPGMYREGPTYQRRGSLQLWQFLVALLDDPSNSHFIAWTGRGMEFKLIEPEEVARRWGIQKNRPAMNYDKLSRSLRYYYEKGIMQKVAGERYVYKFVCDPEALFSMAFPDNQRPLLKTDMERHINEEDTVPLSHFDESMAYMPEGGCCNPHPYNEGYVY
# Sequence of ETV6 (P41212 whole entry): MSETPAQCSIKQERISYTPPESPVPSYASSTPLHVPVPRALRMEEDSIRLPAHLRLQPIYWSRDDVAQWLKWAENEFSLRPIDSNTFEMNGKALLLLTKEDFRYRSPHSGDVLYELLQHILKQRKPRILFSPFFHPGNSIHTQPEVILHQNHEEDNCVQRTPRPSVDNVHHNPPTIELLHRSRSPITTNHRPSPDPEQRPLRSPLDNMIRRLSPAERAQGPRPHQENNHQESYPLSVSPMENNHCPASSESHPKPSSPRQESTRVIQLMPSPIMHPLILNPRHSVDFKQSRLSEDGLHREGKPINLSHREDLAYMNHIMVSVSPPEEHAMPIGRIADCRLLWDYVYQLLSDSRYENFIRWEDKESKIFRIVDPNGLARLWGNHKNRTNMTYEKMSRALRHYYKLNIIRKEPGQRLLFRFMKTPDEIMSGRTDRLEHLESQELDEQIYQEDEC
# Sequence of SPIB (Q01892 whole entry): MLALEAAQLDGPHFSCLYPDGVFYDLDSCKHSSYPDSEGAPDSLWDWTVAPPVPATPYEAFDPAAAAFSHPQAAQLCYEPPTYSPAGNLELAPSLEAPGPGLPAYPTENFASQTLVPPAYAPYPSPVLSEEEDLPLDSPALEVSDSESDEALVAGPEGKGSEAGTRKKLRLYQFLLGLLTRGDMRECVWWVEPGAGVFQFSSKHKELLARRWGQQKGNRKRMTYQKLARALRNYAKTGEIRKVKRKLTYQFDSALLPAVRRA
# Sequence of ELF1 (P32519 whole entry): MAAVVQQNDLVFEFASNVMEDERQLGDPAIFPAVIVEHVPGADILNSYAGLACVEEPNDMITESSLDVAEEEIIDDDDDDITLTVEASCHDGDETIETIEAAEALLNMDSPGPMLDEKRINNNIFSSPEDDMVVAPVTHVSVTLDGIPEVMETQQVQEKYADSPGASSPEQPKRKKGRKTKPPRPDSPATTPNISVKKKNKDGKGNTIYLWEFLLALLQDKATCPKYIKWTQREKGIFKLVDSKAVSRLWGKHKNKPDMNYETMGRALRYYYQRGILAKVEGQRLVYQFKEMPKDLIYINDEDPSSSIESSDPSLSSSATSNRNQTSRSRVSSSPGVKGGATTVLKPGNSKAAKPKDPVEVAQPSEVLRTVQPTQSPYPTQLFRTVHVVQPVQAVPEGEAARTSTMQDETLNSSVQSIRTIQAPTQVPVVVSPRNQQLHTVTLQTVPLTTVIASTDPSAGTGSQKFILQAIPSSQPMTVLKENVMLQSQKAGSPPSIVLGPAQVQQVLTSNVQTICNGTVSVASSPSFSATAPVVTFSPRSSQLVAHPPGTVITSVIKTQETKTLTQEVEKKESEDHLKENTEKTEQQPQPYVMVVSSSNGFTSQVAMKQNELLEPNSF
# Sequence of ETV5 (P41161 whole entry): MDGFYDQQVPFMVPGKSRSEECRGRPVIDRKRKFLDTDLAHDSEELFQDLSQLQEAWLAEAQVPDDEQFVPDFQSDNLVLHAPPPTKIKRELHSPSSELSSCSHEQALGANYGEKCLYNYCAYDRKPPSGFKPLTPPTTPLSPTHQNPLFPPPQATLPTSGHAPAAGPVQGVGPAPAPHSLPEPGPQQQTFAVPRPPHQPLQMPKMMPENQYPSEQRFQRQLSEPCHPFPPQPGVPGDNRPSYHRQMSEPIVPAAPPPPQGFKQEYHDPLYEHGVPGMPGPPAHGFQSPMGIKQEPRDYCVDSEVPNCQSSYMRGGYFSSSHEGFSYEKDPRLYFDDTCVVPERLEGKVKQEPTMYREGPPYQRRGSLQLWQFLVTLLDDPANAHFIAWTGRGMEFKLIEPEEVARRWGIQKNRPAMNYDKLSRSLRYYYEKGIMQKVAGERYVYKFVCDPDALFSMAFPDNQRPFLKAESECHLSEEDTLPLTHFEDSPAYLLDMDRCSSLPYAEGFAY
sequence,measurement,setting,value
AAAGCG,binding signal,FLI1,"1.01 fold enrichment (6-mer frequency, TF over GST control)"
same,binding signal,GABPA,"1.03 fold enrichment (6-mer frequency, TF over GST control)"
same,binding signal,ERG,"1.09 fold enrichment (6-mer frequency, TF over GST control)"
same,binding signal,ELF1,"1.06 fold enrichment (6-mer frequency, TF over GST control)"
same,binding signal,EHF,"1.1 fold enrichment (6-mer frequency, TF over GST control)"
same,binding signal,SPI1,"1.53 fold enrichment (6-mer frequency, TF over GST control)"
same,binding signal,SPIB,"1.1 fold enrichment (6-mer frequency, TF over GST control)"
same,binding signal,ELK3,"1.08 fold enrichment (6-mer frequency, TF over GST control)"
same,binding signal,FEV,"1.06 fold enrichment (6-mer frequency, TF over GST control)"
same,binding signal,ETV5,"1.18 fold enrichment (6-mer frequency, TF over GST control)"
same,binding signal,SPIC,"1.08 fold enrichment (6-mer frequency, TF over GST control)"
same,binding signal,ELF4,"1.11 fold enrichment (6-mer frequency, TF over GST control)"
same,binding signal,ETV1,"1.05 fold enrichment (6-mer frequency, TF over GST control)"
same,binding signal,ERF,"1.13 fold enrichment (6-mer frequency, TF over GST control)"
same,binding signal,ETV3L,"1.04 fold enrichment (6-mer frequency, TF over GST control)"
same,binding signal,ETS2,"1.04 fold enrichment (6-mer frequency, TF over GST control)"
same,binding signal,SPDEF,"1.03 fold enrichment (6-mer frequency, TF over GST control)"
same,binding signal,ETV3,"1.14 fold enrichment (6-mer frequency, TF over GST control)"
same,binding signal,ETV6,"1.1 fold enrichment (6-mer frequency, TF over GST control)"
